Whole data set: some 18,000 sequences, median “TetR repression strength (sort-seq, GFP reporter)” near 0.23, cut for the highest 2% near 0.68. The full list was thinned out, with the highest values kept by preference.

Data on 108 sequences can be found in a collection of fitness landscapes (doi:10.1038/s41467-024-54723-y).

Sequence of TetR (class B, Tn10) (P04483 whole entry): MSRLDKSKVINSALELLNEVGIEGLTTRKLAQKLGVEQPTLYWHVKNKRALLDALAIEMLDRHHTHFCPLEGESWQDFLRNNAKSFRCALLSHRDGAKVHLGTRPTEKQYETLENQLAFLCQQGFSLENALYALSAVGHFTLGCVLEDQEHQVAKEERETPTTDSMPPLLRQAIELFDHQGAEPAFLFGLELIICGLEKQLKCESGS

This experiment has as its target TetR (class B, Tn10) (UniProt P04483). Briefly: TetR repression strength (sort-seq, GFP reporter) (relative to tetO2 = 1); higher = stronger repression. Particulars: E. coli. The method, boiled down:
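Escherichia coli SIG10-MAX cells carried a low-copy plasmid library in which eight operator positions were randomized between a constitutive promoter and sfGFP, and TetR was expressed constitutively. After 5 h of growth at 37 °C in LB with 50 µg/mL chloramphenicol, 10^6 cells were FACS-sorted into 13 fluorescence bins, and each bin was Illumina-sequenced. Repression strength was the top bin index plus one minus the read-weighted mean bin, divided by the value for the unaltered operator. Across three independent transformations, only library members with ≥30 reads in every replicate and a CV ≤0.5 were averaged.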
With TCCCCAAAAGTCTTGGAGA, the TetR repression strength is 0.681.

In the case of TCCCAGGCAGTAGGCGAGA, the TetR repression strength is 0.205.

As for TCCCTATTAGTCCCAGAGA, the TetR repression strength turned out to be 0.32.

With TCCCGGTCAGTCTTTGAGA, the TetR repression strength was determined as 0.165.

Sequence TCCCCCGGAGTGGGCGAGA came in with a TetR repression strength of 0.111.

Sequence TCCCCTAGAGTCCGCGAGA returned a TetR repression strength of 0.332.

As to TCCCTTAAAGTCTAAGAGA, the TetR repression strength is 0.539.

In the case of TCCCTGGCAGTTAGGGAGA, the TetR repression strength is 0.365.

Sequence TCCCTGGGAGTTGGGGAGA returned a TetR repression strength of 0.211.

TCCCGCGTAGTTAATGAGA yielded a TetR repression strength of 0.421.

TCCCTTTCAGTTTTGGAGA had a TetR repression strength of 0.151.

The sequence TCCCTGTCAGTCATAGAGA came in with a TetR repression strength of 0.617.

As to TCCCGGGCAGTCCTCGAGA, the TetR repression strength was found to be 0.909.

The sequence TCCCCTCAAGTTGGCGAGA showed a TetR repression strength of 0.113.

On to TCCCCGAAAGTGGCCGAGA, for which the TetR repression strength was 0.0544.

Turning to TCCCGATAAGTGAGTGAGA, the TetR repression strength is 0.375.

The sequence TCCCCAGCAGTGATAGAGA showed a TetR repression strength of 0.186.

TCCCCCCTAGTGGACGAGA displayed a TetR repression strength of 0.178.

For the sequence TCCCAGTGAGTTCGCGAGA, the TetR repression strength turned out to be 0.402.

As to TCCCAGTGAGTGCGCGAGA, the TetR repression strength came out at 0.286.

The sequence TCCCCCGTAGTAGGAGAGA yielded a TetR repression strength of 0.197.

TCCCGTCAAGTTCATGAGA showed a TetR repression strength of 0.15.

As for TCCCATTCAGTCAATGAGA, the TetR repression strength came out at 0.457.

The sequence TCCCTAAGAGTAAAAGAGA yielded a TetR repression strength of 0.839.

In the case of TCCCTTCTAGTCTTTGAGA, the TetR repression strength came to 0.693.

On to TCCCTCATAGTGGGCGAGA, for which the TetR repression strength was 0.213.

TCCCATCGAGTCGGTGAGA: the TetR repression strength came to 0.179.

TCCCTATAAGTCATCGAGA had a TetR repression strength of 0.687.

Turning to TCCCCACCAGTGGCGGAGA, the TetR repression strength is 0.231.

In the case of TCCCGGGCAGTACACGAGA, the TetR repression strength is 0.318.

Turning to TCCCAGTGAGTCGCAGAGA, the TetR repression strength is 0.0941.

Take TCCCAGTGAGTCGTGGAGA: the TetR repression strength amounted to 0.25.

Regarding TCCCCAGCAGTGATGGAGA, the TetR repression strength was determined as 0.2.

TCCCTCGAAGTGCTTGAGA yielded a TetR repression strength of 0.406.

In the case of TCCCGGTCAGTGAAGGAGA, the TetR repression strength is 0.236.

In turn, TCCCGCCGAGTCGTCGAGA displayed a TetR repression strength of 1.24.

Regarding TCCCAGAGAGTTAGCGAGA, the TetR repression strength came to 0.557.

Take TCCCAATCAGTAACTGAGA: the TetR repression strength is 0.278.

TCCCCGGGAGTATCAGAGA gave a TetR repression strength of 0.332.

The sequence TCCCGTAAAGTTCCGGAGA came in with a TetR repression strength of 0.38.

Sequence TCCCTAAGAGTACCAGAGA had a TetR repression strength of 0.429.

As for TCCCGCGGAGTGGTTGAGA, the TetR repression strength is 0.768.

TCCCTTAGAGTGGTAGAGA: the TetR repression strength was 0.695.

TCCCACTCAGTGAGAGAGA showed a TetR repression strength of 0.514.

As to TCCCCGTAAGTACAGGAGA, the TetR repression strength is 0.368.

With TCCCTATCAGTCATAGAGA, the TetR repression strength was 0.924.

In the case of TCCCCTGAAGTCTTCGAGA, the TetR repression strength worked out at 0.

TCCCGATCAGTGACTGAGA: the TetR repression strength was 0.427.

TCCCTACTAGTAGTAGAGA: the TetR repression strength is 0.389.

TCCCTATCAGTGATTGAGA showed a TetR repression strength of 0.939.

For TCCCGGGTAGTTACTGAGA, the TetR repression strength stood at 0.123.

Regarding TCCCAGTGAGTGCTCGAGA, the TetR repression strength was 0.0229.

Regarding TCCCCACGAGTGAGGGAGA, the TetR repression strength amounted to 0.217.

TCCCGGATAGTACTAGAGA displayed a TetR repression strength of 0.291.

Sequence TCCCGATCAGTGAACGAGA gave a TetR repression strength of 0.628.

The sequence TCCCCTTCAGTGAAGGAGA came in with a TetR repression strength of 0.702.

TCCCCGGAAGTTACGGAGA: the TetR repression strength is 0.343.

In turn, TCCCGCTCAGTACGCGAGA registered a TetR repression strength of 0.104.

In turn, TCCCAGCCAGTTATGGAGA returned a TetR repression strength of 0.169.

As for TCCCTTCAAGTGCGGGAGA, the TetR repression strength was found to be 0.0975.

The sequence TCCCCTGCAGTGGCTGAGA showed a TetR repression strength of 0.205.

TCCCGGTAAGTGATGGAGA showed a TetR repression strength of 0.338.

In turn, TCCCGTCTAGTGTGTGAGA showed a TetR repression strength of 0.237.

Take TCCCGCTAAGTTTCTGAGA: the TetR repression strength amounted to 0.393.

TCCCACACAGTATGTGAGA returned a TetR repression strength of 0.13.

The sequence TCCCCTTGAGTTGAGGAGA displayed a TetR repression strength of 0.707.

Take TCCCTATGAGTGAGCGAGA: the TetR repression strength worked out at 0.278.

As to TCCCTAGGAGTACGAGAGA, the TetR repression strength worked out at 1.01.

TCCCCAAGAGTAGATGAGA yielded a TetR repression strength of 0.739.

TCCCTAAAAGTTTGAGAGA returned a TetR repression strength of 0.334.

As for TCCCGTCTAGTGAAGGAGA, the TetR repression strength came out at 0.315.

With TCCCTATGAGTGTGGGAGA, the TetR repression strength is 0.223.

With TCCCTTTCAGTTTCGGAGA, the TetR repression strength is 0.422.

As for TCCCCACTAGTGGCGGAGA, the TetR repression strength was 0.514.

For TCCCTATCAGTTCTTGAGA, the TetR repression strength is 0.539.

The sequence TCCCCATCAGTGATAGAGA returned a TetR repression strength of 0.966.

Regarding TCCCCCGGAGTGGTTGAGA, the TetR repression strength worked out at 0.192.

Regarding TCCCGAGGAGTTGGCGAGA, the TetR repression strength was found to be 0.14.

In turn, TCCCTGTGAGTGCCGGAGA yielded a TetR repression strength of 0.164.

In turn, TCCCAGGCAGTCGGTGAGA displayed a TetR repression strength of 0.213.

Take TCCCCAGTAGTGGGCGAGA: the TetR repression strength turned out to be 0.963.

For TCCCGCTAAGTTCCTGAGA, the TetR repression strength was 0.792.

TCCCTGGTAGTGGAGGAGA came in with a TetR repression strength of 0.101.

Regarding TCCCGAGCAGTGCAGGAGA, the TetR repression strength was 0.226.

With TCCCAGGCAGTGGGGGAGA, the TetR repression strength amounted to 0.193.

In the case of TCCCAATAAGTGAAAGAGA, the TetR repression strength amounted to 0.688.

For TCCCATTCAGTTATAGAGA, the TetR repression strength was found to be 0.596.

Regarding TCCCGGGGAGTTGTGGAGA, the TetR repression strength is 0.215.

With TCCCTCTCAGTTAGTGAGA, the TetR repression strength came out at 0.339.

Regarding TCCCACAGAGTATGTGAGA, the TetR repression strength turned out to be 1.24.

TCCCACCAAGTGAGGGAGA: the TetR repression strength was determined as 0.324.

TCCCAGTGAGTACCCGAGA registered a TetR repression strength of 0.261.

With TCCCTATAAGTCGTCGAGA, the TetR repression strength is 0.307.

In turn, TCCCTGTCAGTATAGGAGA had a TetR repression strength of 0.0605.

TCCCCTAGAGTCTGAGAGA returned a TetR repression strength of 0.122.

On to TCCCTGTTAGTGTGTGAGA, for which the TetR repression strength came out at 0.138.

TCCCCGAAAGTGGTTGAGA had a TetR repression strength of 0.272.

On to TCCCACTCAGTATGTGAGA, for which the TetR repression strength was found to be 0.108.

With TCCCTACCAGTGATAGAGA, the TetR repression strength was 0.94.

Sequence TCCCCTAGAGTCCTGGAGA came in with a TetR repression strength of 0.952.

The sequence TCCCTTCTAGTTTTTGAGA displayed a TetR repression strength of 0.415.

The sequence TCCCGGAAAGTCTCGGAGA displayed a TetR repression strength of 0.107.

TCCCTGTCAGTGCTCGAGA registered a TetR repression strength of 0.534.

For TCCCTGAAAGTCTGCGAGA, the TetR repression strength worked out at 0.134.

With TCCCGCGTAGTTACCGAGA, the TetR repression strength came out at 0.161.

The sequence TCCCTATCAGTGTGAGAGA gave a TetR repression strength of 0.919.

Take TCCCTCTCAGTGCCAGAGA: the TetR repression strength is 0.585.

TCCCATACAGTTGAGGAGA returned a TetR repression strength of 0.0487.
